This passage reports outcome and Potency results from PubChem BioAssay (Tox21).

Records with an inconclusive call do not appear. The source made the active and inactive calls. Unless noted, the call rests on the fitted dose curve; in most records, active means well fitted curve in the direction sought with a large enough effect in the repeat runs; inconclusive means weak or mixed curves; inactive means no such curve, though single readings can be large; an effect the other way counts as inactive or inconclusive.

Test [1] is described as follows: qHTS assay to identify small molecule antagonists of the vitamin D receptor (VDR) signaling pathway - cell viability counter screen (AID 743225). Further: nearly all actives have a fitted effect of over 50% in size. The method in brief:
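Luminescent cell viability (CellTiter-Glo) in VDR-bla HEK 293T cells after 16 h compound exposure at 37C in the presence of 3 nM final 1-alpha,25-dihydroxy vitamin D3.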

Test [2] can be described thus: qHTS assay to identify small molecule agonists of the NFkB signaling pathway (AID 1159509; active means well fitted curve in the direction sought with a large enough effect in the signal ratio in the repeat runs, not every such curve was filed as active; the % refers to the signal ratio; further: series mostly up to about 61 µM). The method in brief:
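ME-180 NFkB-bla, 2,000 cells/well, overnight plating; cpd pinned in DMSO, 5 h 37 C; B/G FRET substrate 1.5 h RT; ex 405, em 460/530 nm.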

Test [3] is described as follows: qHTS assay to identify small molecule agonists of the NFkB signaling pathway - cell viability counter screen (AID 1159515; calls by dose curve; further: series mostly up to about 61 µM; nearly all actives have a fitted effect of over 55% in size). The method in brief: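 Viability in NFkB-bla ME-180 cells was measured by CellTiter-Glo luminescence, 30 min room temperature, in wells already treated 5 hr with compounds and read for reporter FRET.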
Test [4] is described as follows: qHTS assay to identify small molecule agonists of the endoplasmic reticulum stress response signaling pathway (AID 1159516; active means well fitted activation curve with a large enough effect in the signal ratio in the repeat runs, not every such curve was filed as active; the % refers to the signal ratio). The method in brief:
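ER stress element reporter (bla) in HeLa. 1,500 cells/well, overnight attachment; 5 hr compound; 2 hr RT substrate; dual-emission fluorescence.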

The nature of test [5]: qHTS assay to identify small molecule agonists of the endoplasmic reticulum stress response signaling pathway - cell viability counter screen (AID 1159517; calls by dose curve;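 further: HeLa cells carrying an ER stress response element beta-lactamase reporter; series mostly up to about 61 µM; nearly all actives have a fitted effect of over 50% in size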). In outline:
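HeLa cells carrying an ESRE-driven beta-lactamase reporter receive compound for 5 hr at 37 C. Cell viability is then gauged with CellTiter-Glo by luminescence, 30 min at room temperature.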

Test [6] in a line: qHTS assay to identify small molecule antagonists of the retinoid-related orphan receptor gamma (ROR-gamma) signaling pathway - cell viability counter screen (AID 1159520). Further: nearly all actives have a fitted effect of over 50% in size. In outline: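 Cytotoxicity was read from cellular ATP (CellTiter-Glo luminescence) after 16 hr at 37 C with 1 uM doxycycline induction. The inducer was added 2 hr after compound transfer to Tet-on ROR gamma CHO cells.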

The target of test [7] is Nuclear receptor ROR-gamma (Homo sapiens) (UniProt P51449). As to the kind of experiment: qHTS assay to identify small molecule antagonists of the retinoid-related orphan receptor gamma (ROR-gamma) signaling pathway (AID 1159521; further: nearly all actives have a fitted effect of over 50% in size; further: potency means the concentration at half of the fitted maximal effect). The method in brief: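 CHO cells expressing RORγ under a TET-on promoter, luciferase under RORE control. Dox 1 uM final, 16 h; compounds added 2 h prior. Luminescence decrease measured.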

The nature of test [8]: qHTS assay to identify small molecule agonists of the AP-1 signaling pathway - cell viability counter screen (AID 1159525; calls by dose curve; further: nearly all actives have a fitted effect of over 55% in size). The method in brief: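 Luminescent ATP readout (Cell Titer Glo, 30 min RT), normalised to DMSO and tetra n-octyl ammonium bromide controls. Cells were ME-180 AP-1-bla in 0.5% dialyzed FBS Opti-MEM, with a 5 h, 37 °C compound exposure.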
Test [9] in a line: qHTS assay to identify small molecule agonists of the AP-1 signaling pathway (AID 1159526; calls by dose curve).
Test [10] in a line: qHTS assay to identify small molecule antagonists of the retinoid acid receptor (RAR) signaling pathway - cell viability counter screen (AID 1159551). Further: nearly all actives have a fitted effect of over 35% in size. The method in brief:
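Following overnight attachment, C3RL4 reporter cells received DMSO-dissolved compounds and then retinol (1 uM final). Six hours later at 37 C, ATP content was measured by CellTiter-Glo luminescence.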

Test [11] in a line: qHTS assay to identify small molecule antagonists of the retinoic acid receptor (RAR) signaling pathway (AID 1159552; further: nearly all actives have a fitted effect of over 50% in size). The method in brief:
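Readout: luciferase luminescence, 30 min post-reagent at RT. Setup: C3RL4 RARE reporter cells, compounds plus retinol 1 uM final, 6 hr incubation at 37 C and 5% CO2.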

The nature of test [12]: qHTS assay to identify small molecule agonists of the retinoic acid receptor (RAR) signaling pathway (AID 1159553). Further: potency means the concentration at half of the fitted maximal effect. In outline:
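Cell line C3RL4, RARE luciferase reporter. Treatment: compounds in DMSO, 6 hr, 37 C, 5% CO2, after overnight plating. Detection: luminescence, 30 min RT after reagent.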

Test [13] can be described thus: qHTS assay to identify small molecule antagonists of the estrogen related receptor (ERR) signaling pathway from Tox21 library - cell viability counter screen (AID 1224834). Further: nearly all actives have a fitted effect of over 30% in size. The method in brief: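 Viability readout (CellTiter-Fluor fluorescence, 30 min at 37 C) multiplexed with the ERR assay; cells treated 17.5 h at 37 C with compounds delivered in DMSO.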
Test [14] is described as follows: qHTS assay to identify small molecule agonists of the RXR signaling pathway - cell viability counter screen (AID 1159529). In outline:
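Same-well viability check after the LiveBLAzer FRET read: CellTiter-Glo added, luminescence measured after 30 min at room temperature. Reporter HEK 293T cells had been treated with compounds for 16 hr following a 5 hr preincubation.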

The target of test [15] is Retinoic acid receptor RXR-alpha (Homo sapiens) (UniProt P19793). The test is described as follows: qHTS assay to identify small molecule agonists of the RXR signaling pathway (AID 1159527; calls by dose curve; further: nearly all actives have a fitted effect of over 35% in size). The method in brief:
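Beta-lactamase reporter assay, agonist format. Engineered HEK 293T line, charcoal-stripped FBS at 2%, overnight (16 hr) exposure, fluorescence at 460 and 530 nm after 405 nm excitation.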

Chain of Retinoic acid receptor RXR-alpha (Homo sapiens) (P19793 whole entry, looked up): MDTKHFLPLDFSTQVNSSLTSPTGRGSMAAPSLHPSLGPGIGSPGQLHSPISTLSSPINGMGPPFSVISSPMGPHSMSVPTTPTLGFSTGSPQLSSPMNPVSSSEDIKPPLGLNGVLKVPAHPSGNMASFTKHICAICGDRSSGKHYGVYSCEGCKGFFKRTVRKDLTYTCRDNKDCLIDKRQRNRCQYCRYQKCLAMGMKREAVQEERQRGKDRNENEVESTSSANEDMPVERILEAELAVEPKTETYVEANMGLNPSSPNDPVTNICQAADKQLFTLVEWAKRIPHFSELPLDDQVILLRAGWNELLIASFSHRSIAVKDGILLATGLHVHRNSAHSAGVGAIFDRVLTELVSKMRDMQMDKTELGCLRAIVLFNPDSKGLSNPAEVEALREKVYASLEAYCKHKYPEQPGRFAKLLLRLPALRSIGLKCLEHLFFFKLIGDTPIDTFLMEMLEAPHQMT

As to `CCCSC(=O)Cl`, the call in test [1], in test [2], in [3], in test [4] and in test [9] was inactive. Moreover, the Potency entry in test [5], in [6], in test [7], in test [8], in [10] and in test [11] was “inactive” in each case. The Potency result in test [12] and in test [13] was “inactive” in each case.

On to `CC1CN1P(=O)(N1CC1C)N1CC1C` (stereo not drawn), for which the outcome in test [1], in [2], in [3] and in [4] was inactive. The Potency entry in [5], in test [6], in test [7], in [8], in [14] and in [10] was “inactive” each time. Besides, the Potency result in [13] was “inactive”.

As for `CN1CCN(C(=O)O[C@H]2c3nccnc3C(=O)N2c2ccc(Cl)cn2)CC1`, the compound was called inactive in test [1], in test [2], in test [3], in test [4] and in test [9]. Besides, the Potency entry in test [5], in test [6], in test [7], in test [8], in test [10] and in [11] was “inactive” each time. Also, the Potency result in [12] and in test [13] was “inactive” in each case.

On to `ClC(Br)Br`, for which the result in test [2], in test [3], in test [4] and in test [9] was inactive. Also, the Potency result in test [5], in [6], in [7], in test [8], in test [10] and in test [11] was “inactive” each time. The Potency entry in [12] and in [13] was “inactive” in each case.

Take `O=c1oc2ccccc2c(O)c1C1CCCc2ccccc21` (stereo not drawn): the compound was called inactive in test [1], in test [2], in test [3], in test [4] and in test [9]. The Potency result in test [5], in test [6], in test [8], in test [10], in test [11] and in test [12] was “inactive” each time. Further, the Potency entry in [13] is “inactive”. In addition, the Potency in test [7] is 48.6 µM (active).

For `ClCCOCOCCCl`, the result in test [1], in [2], in [3], in test [4] and in test [9] was inactive. Further, the Potency entry in [5], in test [6], in test [7], in [8], in [10] and in test [11] was “inactive” throughout. Besides, the Potency result in [12] and in test [13] was “inactive” in each case.

Consider `CC1CCCCC1NC(=O)Nc1ccccc1` (stereo not drawn), for which the outcome in test [1], in test [2], in test [3], in [4] and in test [9] was inactive. In addition, the Potency result in test [5], in test [6], in [7], in [8], in test [10] and in [11] was “inactive” in each case. In addition, the Potency entry in test [13] was “inactive”.

As for `Fc1ccc(C2(Cn3cncn3)OC2c2ccccc2Cl)cc1` (stereo not drawn), the outcome in test [2], in test [3], in test [4] and in test [9] was inactive. In addition, the Potency entry in test [5], in test [6], in test [7], in test [8], in test [10] and in test [11] was “inactive” throughout. In addition, in [12], the Potency result was “inactive”.

As for `CN(N=O)C(N)=O`, the outcome in test [1], in [2], in test [3] and in [4] was inactive. In addition, the Potency entry in [5], in [6], in [7], in test [8], in [15] and in test [14] was “inactive” throughout. Also, the Potency entry in test [10], in [11] and in test [13] was “inactive” in each case.

Turning to `Oc1c(Cl)cccc1Cl`, the outcome in test [1], in test [2], in test [3], in test [4] and in test [9] was inactive. Also, the Potency entry in test [5], in test [6], in [8], in test [15], in test [14] and in [10] was “inactive” throughout. For the same compound, the Potency result in test [11] and in test [13] was “inactive” each time.

`C[C@]12CC[C@H]3[C@@H](CC=C4C[C@@H](O)CC[C@@]43C)[C@@H]1CC[C@@H]2O`: the compound was classed as inactive in test [2], in test [3], in [4] and in [9]. Further, the Potency result in test [5], in [6], in test [8], in test [15], in test [10] and in test [11] was “inactive” throughout. The Potency entry in test [12] and in test [13] was “inactive” throughout.

For the compound `CC(C)(C)NCC(O)c1cc(Cl)c(N)c(Cl)c1` (stereo not drawn), the compound was called inactive in test [1], in test [2], in test [3], in [4] and in test [9]. Moreover, the Potency result in [5], in test [6], in test [8], in [15], in test [14] and in test [10] was “inactive” in each case.

With `Cc1nc(N)nc(N)n1`, the call in test [1], in [2], in test [3], in [4] and in [9] was inactive. Besides, the Potency entry in test [5], in test [6], in test [8], in [15], in test [14] and in [10] was “inactive” throughout. Moreover, the Potency result in test [11], in [12] and in test [13] was “inactive” throughout.

Turning to `COC(=O)c1ccccc1S(=O)(=O)NC(=O)Nc1nc(C)cc(C)n1`, the call in test [1], in test [2], in test [3], in test [4] and in [9] was inactive. Further, the Potency entry in [5], in test [6], in test [8], in test [14], in test [10] and in [11] was “inactive” in each case. Besides, the Potency entry in test [12] and in test [13] was “inactive” each time.

In the case of `c1coc(-c2nc3ccccc3[nH]2)c1`, the result in [2], in test [3], in test [4] and in test [9] was inactive. Besides, the Potency entry in test [5], in [6], in [8], in test [10], in test [11] and in test [13] was “inactive” each time. For the same compound, the Potency in [12] is 3.86 µM (active).

For the compound `COC(=O)c1ccccc1S(=O)(=O)NC(=O)N(C)c1nc(C)nc(OC)n1`, the outcome in [1], in test [2], in test [3], in test [4] and in test [9] was inactive. The Potency entry in test [5], in test [6], in test [8], in test [15], in [14] and in test [10] was “inactive” in each case. In addition, the Potency result in test [11], in test [12] and in test [13] was “inactive” in each case.

`CCN(CC)CCOC(=O)C(C)(c1ccccc1)c1ccccc1`: the compound was called inactive in [1], in [2], in [3], in test [4] and in [9]. The Potency entry in [5], in [6], in test [8], in test [15], in test [14] and in [10] was “inactive” in each case. Besides, the Potency result in test [11], in test [12] and in test [13] was “inactive” each time.
